Screening results: PubChem, several laboratories
S1P2 ag: S1P2 receptor agonists, primary screen, cell-based | Sphingosine 1-phosphate receptor 2 (Homo sapiens), O95136 | S1P2-expressing cell line, agonist reporter read-out | activation, % at 4.5 µM | 0.46% of 97,000 active; in the data active means activation above about 16%
PostGolgi ctrl: growth inhibition of yeast control strain, primary screen, counter-screen for post-Golgi transport modulator project. efflux-deficient yeast background strain, growth absorbance A615, 16 h. inhibition, % at 10 µM. 5% of 98,000 active
GALR2 antag: GALR2 antagonists in receptor-expressing cells, primary screen | Galanin receptor type 2 (Homo sapiens), O43603 | antagonist mode | inhibition, % at 4 µM | 0.39% of 140,000 active | AID 828, 2007; in the data active means inhibition above about 27%;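 further: cells stimulated with galanin 1-16 at roughly its EC80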
Target sequence (O43603 whole entry, looked up): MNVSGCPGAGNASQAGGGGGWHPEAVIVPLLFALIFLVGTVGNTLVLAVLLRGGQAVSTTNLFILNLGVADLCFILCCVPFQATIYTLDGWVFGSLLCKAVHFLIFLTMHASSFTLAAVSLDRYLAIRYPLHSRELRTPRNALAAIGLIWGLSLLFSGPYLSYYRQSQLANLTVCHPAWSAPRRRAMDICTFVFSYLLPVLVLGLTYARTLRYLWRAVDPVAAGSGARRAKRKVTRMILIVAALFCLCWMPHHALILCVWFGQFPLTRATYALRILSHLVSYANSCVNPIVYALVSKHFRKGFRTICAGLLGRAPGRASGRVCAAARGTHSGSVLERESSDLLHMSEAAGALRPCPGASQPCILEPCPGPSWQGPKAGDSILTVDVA
S1P2 blocker: human S1P2 receptor antagonists, primary screen, cell-based; Sphingosine 1-phosphate receptor 2 (Homo sapiens), O95136; cell-based S1P2 antagonist assay, inhibition at 5 uM; 0.21% of 97,000 active; inhibition, % at 5 µM; in the data active means inhibition above about 45%;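 further: CRE beta-lactamase reporter cells expressing human S1P2 stimulated with S1P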
PostGolgi yeast: phenotypic screen on post-Golgi transport, primary screen | post-Golgi transport phenotypic cell assay | inhibition, % at 10 µM | 0.9% of 98,000 active;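 further: yeast cells grown in 1536-well plates; yeast grown about 18 h at 30C before absorbance read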
GALR2 agonist: GALR2 receptor agonists, primary screen, cell-based; AID 803, 2007; GALR2-expressing cells, agonist activation read-out; activation, % (test concentration not listed); Galanin receptor type 2 (Homo sapiens), O43603; 0.48% of 140,000 active; in the data active means activation above about 5%, passing the limit was not always enough
Numbers stand for hits. This is one part of a sample in which hits are shown more often than they occur. Unless noted, no stated cut-off is given here; in the data, active means inhibition above about 30%; inactive means the rest.

Screening COc1ccc(Cn2nnnc2C(c2cc3ccc(OC)cc3[nH]c2=O)N2CCC(C)CC2)cc1 (configuration not stated) returned S1P2 ag inactive, PostGolgi ctrl inactive, GALR2 antag inactive, S1P2 blocker inactive, PostGolgi yeast inactive and GALR2 agonist inactive.
`CCOc1ccc(NCc2nnc(SCc3ccc(Cl)cc3)n2-c2ccccc2)cc1` gave GALR2 antag inactive and GALR2 agonist inactive.
`CC(C)(C)c1ccc(S(=O)(=O)N2CCSC2)cc1` gave GALR2 antag inactive and GALR2 agonist inactive.
Screening COc1ccc(-c2ccc3c(N)c(C(=O)c4ccc(OC)c(OC)c4)sc3n2)cc1 returned S1P2 ag inactive, PostGolgi ctrl inactive, GALR2 antag inactive, S1P2 blocker inactive, PostGolgi yeast inactive and GALR2 agonist inactive.
`COc1ccc(-c2nnc3sc(-c4ccco4)nn23)cc1OC` gave S1P2 ag inactive, PostGolgi ctrl inactive, GALR2 antag inactive, S1P2 blocker inactive, PostGolgi yeast inactive and GALR2 agonist inactive.
For COc1ccccc1CN(Cc1ccco1)S(=O)(=O)c1ccc(-n2cnnn2)c(OC)c1 the results were S1P2 ag inactive, PostGolgi ctrl 36.4, GALR2 antag inactive, S1P2 blocker inactive, PostGolgi yeast inactive and GALR2 agonist inactive.
`CCCCSCCCNC(=O)Nc1cccc(OC)c1` gave S1P2 ag inactive, PostGolgi ctrl inactive, GALR2 antag inactive, S1P2 blocker inactive, PostGolgi yeast 36.5 and GALR2 agonist inactive.
For COc1cccc(Nc2nc3ccccc3n3cnnc23)c1 the results were S1P2 ag inactive, PostGolgi ctrl 33.3, GALR2 antag inactive, S1P2 blocker inactive, PostGolgi yeast inactive and GALR2 agonist inactive.
Screening O=C(O)c1ccc(N2CCCCC2)cc1 returned PostGolgi ctrl inactive, GALR2 antag inactive, PostGolgi yeast 31 and GALR2 agonist inactive.
Screening CC(=O)c1ccc(N2CCN(C(=O)C3CCN(S(=O)(=O)Cc4ccccc4)CC3)CC2)cc1 returned S1P2 ag inactive, PostGolgi ctrl inactive, GALR2 antag inactive, S1P2 blocker inactive, PostGolgi yeast inactive and GALR2 agonist inactive.
For C#C[C@]1(O)CC[C@H]2[C@@H]3CCC4=C(CCC(=O)C4)[C@H]3CC[C@@]21C the results were GALR2 antag inactive and GALR2 agonist inactive.
Fc1ccc2nc3n(c2c1F)CCCCCC3 was read as S1P2 ag inactive, PostGolgi ctrl 40, GALR2 antag inactive, S1P2 blocker inactive, PostGolgi yeast inactive and GALR2 agonist inactive.
`CCC(C)n1c(=O)c(C(=O)Nc2ccccc2S(N)(=O)=O)c(O)c2ccccc21` (configuration not stated) gave PostGolgi ctrl 30, GALR2 antag inactive, PostGolgi yeast inactive and GALR2 agonist inactive.
Screening COc1ccc(OCCSc2nnc3sc4ccccc4n23)cc1 returned S1P2 ag inactive, PostGolgi ctrl inactive, GALR2 antag inactive, S1P2 blocker inactive, PostGolgi yeast 38 and GALR2 agonist inactive.
For CC(C)Oc1ccc(C2CNC(=O)C2)cc1 (configuration not stated) the results were PostGolgi ctrl 33 and PostGolgi yeast inactive.
Screening O=C(Nc1ccc2c(c1)OCCO2)C1CCCN(S(=O)(=O)Cc2ccccc2)C1 (configuration not stated) returned S1P2 ag inactive, PostGolgi ctrl inactive, GALR2 antag inactive, S1P2 blocker inactive, PostGolgi yeast inactive and GALR2 agonist inactive.
CC1=C(C(=O)Nc2ccccc2)C(c2ccco2)NC(=S)N1 (configuration not stated) was read as S1P2 ag inactive, PostGolgi ctrl inactive, GALR2 antag inactive, S1P2 blocker inactive, PostGolgi yeast inactive and GALR2 agonist inactive.
For CCCn1c(NC(=O)c2ccccc2)nc2ccccc21 the results were S1P2 ag inactive, PostGolgi ctrl 39, GALR2 antag inactive, S1P2 blocker inactive, PostGolgi yeast inactive and GALR2 agonist inactive.
Screening Cc1ccc(S(=O)(=O)N(CC(=O)Nc2cccc([N+](=O)[O-])c2)C2CCCCC2)cc1 returned S1P2 ag inactive, PostGolgi ctrl 35.2, GALR2 antag inactive, S1P2 blocker inactive, PostGolgi yeast inactive and GALR2 agonist inactive.
For N/C(Cc1ccc([N+](=O)[O-])cc1)=N\OC(=O)C(c1ccccc1)c1ccccc1 the results were S1P2 ag inactive, PostGolgi ctrl 32.8, GALR2 antag inactive, S1P2 blocker inactive, PostGolgi yeast inactive and GALR2 agonist inactive.
`Cn1c(NCc2cccc(Br)c2)nc2ccccc21` gave S1P2 ag inactive, PostGolgi ctrl inactive, GALR2 antag inactive, S1P2 blocker inactive, PostGolgi yeast inactive and GALR2 agonist inactive.
